Test results reported in the supplement of paper PMC6089552.
Among all 3,200 compounds or so, about 300 (9.4%) showed activity. Only a selection was taken, and actives are over-represented in it overall.

System: A673/TR/shEF
Assay: cell viability (LOESS-normalised, relative to median of negative controls) (log2 ratio); higher = more viable cells (less compound effect), active = hit call of the paper (over 3 MAD below the median)
Settings: treatment time: 72 h
Summary of the method: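 Viability of A673/TR/shEF Ewing sarcoma cells was determined by CellTiter-Glo luminescence. The cells, at 1,500 per well in 384-well plates, were grown with or without doxycycline from 24 h before compound addition to switch on EWS-FLI1 shRNA knockdown, then exposed for three days to library compounds at two or more concentrations or to DMSO controls. Signals were LOESS-corrected plate by plate, normalised to the negative-control median and log2-transformed.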

[1] = 0.25 µM, library screen: screen2, EWS-FLI1 expression: high (no doxycycline)
[2] = 0.25 µM, library screen: screen2, EWS-FLI1 expression: low (doxycycline-induced shRNA knockdown)
[3] = 2.5 µM, library screen: screen2, EWS-FLI1 expression: high (no doxycycline)
[4] = 2.5 µM, library screen: screen2, EWS-FLI1 expression: low (doxycycline-induced shRNA knockdown)
[5] = 0.25 µM, library screen: screen1, EWS-FLI1 expression: high (no doxycycline)
[6] = 0.25 µM, library screen: screen1, EWS-FLI1 expression: low (doxycycline-induced shRNA knockdown)
[7] = 2.5 µM, library screen: screen1, EWS-FLI1 expression: high (no doxycycline)
[8] = 2.5 µM, library screen: screen1, EWS-FLI1 expression: low (doxycycline-induced shRNA knockdown)
[9] = 0.103 µM, library screen: screen3, EWS-FLI1 expression: high (no doxycycline)
[10] = 0.103 µM, library screen: screen3, EWS-FLI1 expression: low (doxycycline-induced shRNA knockdown)
[11] = 0.308 µM, library screen: screen3, EWS-FLI1 expression: high (no doxycycline)
[12] = 0.308 µM, library screen: screen3, EWS-FLI1 expression: low (doxycycline-induced shRNA knockdown)
[13] = 0.926 µM, library screen: screen3, EWS-FLI1 expression: high (no doxycycline)
[14] = 0.926 µM, library screen: screen3, EWS-FLI1 expression: low (doxycycline-induced shRNA knockdown)
[15] = 2.8 µM, library screen: screen3, EWS-FLI1 expression: high (no doxycycline)
[16] = 2.8 µM, library screen: screen3, EWS-FLI1 expression: low (doxycycline-induced shRNA knockdown)
[17] = 8.3 µM, library screen: screen3, EWS-FLI1 expression: high (no doxycycline)
[18] = 8.3 µM, library screen: screen3, EWS-FLI1 expression: low (doxycycline-induced shRNA knockdown)
[19] = 25 µM, library screen: screen3, EWS-FLI1 expression: high (no doxycycline)
[20] = 25 µM, library screen: screen3, EWS-FLI1 expression: low (doxycycline-induced shRNA knockdown)
[21] = 0.025 µM, library screen: screen2, EWS-FLI1 expression: high (no doxycycline)
[22] = 0.025 µM, library screen: screen2, EWS-FLI1 expression: low (doxycycline-induced shRNA knockdown)
[23] = 25 µM, library screen: screen2, EWS-FLI1 expression: high (no doxycycline)
[24] = 25 µM, library screen: screen2, EWS-FLI1 expression: low (doxycycline-induced shRNA knockdown)

Measured: cell viability (log2)

CN1C2CCC1CC(OC(=O)c1cc(Cl)cc(Cl)c1)C2 (centres undefined)
inactive: [1] 0.173 | [2] 0.0634 | [3] 0.093 | [4] -0.00531

C=CCC1(C(C)CCC)C(=O)NC(=S)NC1=O (centres undefined)
inactive: [5] 0.103 | [6] 0.0758 | [7] 0.146 | [8] 0.0138

CN[C@@H]1C[C@@H](c2ccc(Cl)c(Cl)c2)c2ccccc21
inactive: [1] 0.0875 | [2] 0.13 | [3] 0.173 | [4] 0.199

C[N+]1(C)CCc2cc3c(cc2[C@H]1[C@@H]1OC(=O)c2c1ccc1c2OCO1)OCO3
inactive: [1] 0.123 | [2] 0.0886 | [3] 0.123 | [4] 0.104

CN[C@@H](Cc1c[nH]c2ccccc12)C(=O)O
inactive: [5] 0.064 | [6] 0.0774 | [7] 0.156 | [8] 0.0411

COc1cc(OC)c2c(c1)OC(c1ccc(OC)c(OC)c1)C(O)C2 (centres undefined)
inactive: [5] 0.123 | [6] 0.00653 | [7] 0.0915 | [8] 0.0594

CC1C2Cc3ccc(O)cc3C1(C)CCN2CC1CC1 (centres undefined)
inactive: [1] 0.105 | [2] 0.104 | [3] 0.153 | [4] 0.0285

COC[C@]12CN(C=O)[C@H]3C4[C@H](OC)[C@H]1C3([C@@H](OC)C[C@H]2O)[C@@H]1C[C@@]2(O)[C@H](OC(=O)c3ccccc3)[C@@H]1[C@]4(OC(C)=O)[C@@H](O)[C@@H]2OC
inactive: [5] 0.0391 | [6] 0.0831 | [7] 0.0466 | [8] 0.114

CC(Cc1ccc(OCC(=O)O)cc1)NCC(O)c1cccc(Cl)c1 (centres undefined)
inactive: [1] 0.122 | [2] 0.143 | [3] 0.229 | [4] 0.136

C[C@]12CC[C@H]3[C@@H](CCC4=CC(=O)CC[C@@]43C)[C@@H]1CC[C@@H]2OC(=O)CCC1CCCC1
inactive: [9] -0.000785 | [10] 0.011 | [11] 0.0351 | [12] 0.0268 | [13] 0.0442 | [14] 0.0219 | [15] 0.0558 | [16] 0.00975 | [17] 0.0577 | [18] 0.0516 | [19] 0.0518 | [20] 0.0747

CC(N)Cc1ccc(O)cc1 (centres undefined)
inactive: [5] 0.0594 | [6] 0.0957 | [7] 0.092 | [8] 0.0198

COC[C@H]1OC(=O)c2coc3c2[C@@]1(C)C1=C(C3=O)[C@@H]2CCC(=O)[C@@]2(C)C[C@H]1OC(C)=O
active: [7] -0.356 | 25 µM, library screen: screen1, EWS-FLI1 expression: high (no doxycycline) -0.711 | 25 µM, library screen: screen1, EWS-FLI1 expression: low (doxycycline-induced shRNA knockdown) -0.309
inactive: 0.025 µM, library screen: screen1, EWS-FLI1 expression: high (no doxycycline) 0.254 | 0.025 µM, library screen: screen1, EWS-FLI1 expression: low (doxycycline-induced shRNA knockdown) 0.0235 | [5] 0.137 | [6] -0.0412 | [1] 0.179 | [2] 0.0105 | [8] -0.0837 | [3] -0.0237 | [4] 0.0148

CCCN1CCC[C@@H](c2cccc(C#N)c2)C1
inactive: [1] 0.21 | [2] 0.0529 | [3] 0.222 | [4] 0.141

CC1(C)C2C[C@@H](O)[C@]3(C)C(CC[C@@]4(C)[C@H](c5ccoc5)CC5OC543)[C@@]2(C)[C@@H](O)C[C@H]1O (some centres undefined)
inactive: [5] 0.0938 | [6] 0.113 | [7] 0.107 | [8] 0.116

CCCN(CCC)c1c([N+](=O)[O-])cc(C(F)(F)F)cc1[N+](=O)[O-]
inactive: [5] -0.0384 | [6] 0.0507 | [7] 0.104 | [8] 0.107

CCOC(=O)NC1=C(N2CC2)C(=O)C(NC(=O)OCC)=C(N2CC2)C1=O
inactive: [21] -0.0137 | [22] -0.0126 | [5] 0.102 | [6] 0.0213 | [1] 0.153 | [2] -0.00616 | [7] 0.0672 | [8] 0.107 | [3] -0.0475 | [4] 0.0995
active: [23] -3.5 | [24] -0.288

CCC(C)[C@H]1O[C@]2(C=C[C@@H]1C)C[C@@H]1C[C@@H](C/C=C(\C)[C@@H](O[C@H]3C[C@H](OC)[C@@H](O[C@H]4C[C@H](OC)[C@@H](O)[C@H](C)O4)[C@H](C)O3)[C@@H](C)/C=C/C=C3\CO[C@@H]4[C@H](O)C(C)=C[C@@H](C(=O)O1)[C@]34O)O2.CO[C@H]1C[C@H](O[C@H]2[C@H](C)O[C@@H](O[C@@H]3/C(C)=C/C[C@@H]4C[C@@H](C[C@]5(C=C[C@H](C)[C@@H](C(C)C)O5)O4)OC(=O)[C@@H]4C=C(C)[C@@H](O)[C@H]5OC/C(=C\C=C\[C@@H]3C)[C@]54O)C[C@@H]2OC)O[C@@H](C)[C@@H]1O (some centres undefined)
inactive: [5] 0.0422 | [6] 0.0818 | [7] 0.0639 | [8] 0.0892

Cn1cc(C2=C(c3cn(C4CCN(Cc5ccccn5)CC4)c4ccccc34)C(=O)NC2=O)c2ccccc21
inactive: [9] -0.105 | [10] -0.0101 | [11] -0.0168 | [12] 0.054 | [13] -0.0718 | [14] 0.0485 | [15] -0.024 | [16] -0.0681 | [17] 0.0419 | [18] 0.0589 | [19] -0.03 | [20] 0.0493

C=CCN1CCC23c4c5ccc(O)c4O[C@@H]2/C(=N/NC(=O)c2ccccc2)CCC3(O)[C@H]1C5 (some centres undefined)
inactive: [1] 0.0804 | [2] 0.0684 | [3] 0.0878 | [4] 0.0887

C[C@H]1CCC/C=C/[C@@H]2C[C@H](O)C[C@H]2[C@H](O)/C=C/C(=O)O1
active: [1] -0.127 | [2] -0.561 | [3] -3.76 | [4] -3.56

CN1[C@@H]2CC[C@H]1CC(OC(=O)C(CO)c1ccccc1)C2 (some centres undefined)
inactive: [9] -0.0138 | [10] 0.0399 | [5] 0.0603 | [6] 0.0968 | [11] -0.021 | [12] -0.00749 | [13] -0.0329 | [14] 0.092 | [7] 0.15 | [8] 0.157 | [15] -0.023 | [16] -0.00135 | [17] -0.0414 | [18] -0.0331 | [19] -0.025 | [20] 0.0734

NCCc1ccc(O)cc1
inactive: [5] 0.0239 | [6] 0.0662 | [1] 0.157 | [2] 0.123 | [7] 0.134 | [8] 0.0729 | [3] 0.116 | [4] 0.0531

NCCc1ccc(S(=O)(=O)F)cc1
active: [1] -0.0889
inactive: [2] 0.067 | [3] -0.0377 | [4] 0.0161

COc1cc(CCN)ccc1O
inactive: [1] 0.212 | [2] 0.0815 | [3] 0.12 | [4] 0.0385

COc1cc([C@@H]2c3cc4c(cc3[C@H](O)[C@H]3COC(=O)[C@@H]23)OCO4)cc(OC)c1OC
active: [7] -2.1 | [8] -0.572
inactive: [5] 0.0302 | [6] 0.00961

COc1ccc2c(c1O)-c1c3c(cc4c1[C@H](C2)N(C)CC4)OCO3
inactive: [1] 0.104 | [2] 0.0658 | [3] 0.0733 | [4] 0.132

COc1cc([C@@H]2c3cc4c(c(O)c3C[C@H]3COC(=O)[C@@H]32)OCO4)cc(OC)c1OC
inactive: [5] 0.0843 | [6] 0.0231
active: [7] -3 | [8] -0.852

COc1ccc2c(c1OC)C(=O)O[C@H]2[C@@H]1c2cc3c(cc2CCN1C)OCO3
inactive: [1] 0.0965 | [2] 0.0835 | [3] 0.18 | [4] 0.113

COc1cc([C@@H]2c3cc4c(cc3[C@H](O)[C@H]3COC(=O)[C@H]23)OCO4)cc(OC)c1OC
inactive: [21] 0.106 | [22] 0.109 | [1] 0.0134 | [2] 0.0379
active: [5] -3.56 | [6] -1.09 | [7] -4.23 | [8] -0.986 | [3] -1.33 | [4] -0.175 | [23] -2.9 | [24] -0.496

COc1cc([C@@H]2c3cc4c(cc3[C@H](OC(C)=O)[C@H]3COC(=O)[C@H]23)OCO4)cc(OC)c1OC
active: [5] -3.77 | [6] -0.983 | [7] -3.58 | [8] -1.13

COc1ccc2c(c1OC)C(=O)O[C@H]2[C@H]1c2cc3c(cc2CCN1C)OCO3
inactive: [5] 0.11 | [6] 0.0969 | [7] -0.0012 | [8] 0.0503

CCCN(CCC)[C@@H]1CCc2c(F)ccc(O)c2C1
inactive: [1] 0.13 | [2] 0.0763 | [3] 0.181 | [4] 0.101

O=C1NCN(c2ccccc2)C12CCN(CC1COc3ccccc3O1)CC2 (centres undefined)
inactive: [1] 0.177 | [2] 0.0806 | [3] 0.104 | [4] 0.0692

C/C=C(\C)C(=O)O[C@H]1C[C@@H](OC(C)=O)[C@@]2(C(=O)OC)CO[C@H]3[C@@H](O)[C@@](C)([C@]45O[C@@]4(C)[C@H]4C[C@@H]5O[C@@H]5OC=C[C@@]54O)[C@H]4[C@]1(CO[C@]4(O)C(=O)OC)[C@@H]32
inactive: [5] 0.103 | [6] 0.0233 | [7] 0.139 | [8] -0.02

Cc1cccc(C)c1NC(=O)CN1CCCC1=O
inactive: [9] 0.119 | [10] -0.000586 | [11] 0.107 | [12] 0.118 | [13] 0.135 | [14] 0.0891 | [15] 0.156 | [16] 0.0751 | [17] 0.15 | [18] 0.0489 | [19] 0.154 | [20] 0.0876
